# HP1b chromo inh: blocks HP1-beta chromodomain binding to methylated histone tails | Potency, µM (titrated, usually from 114 µM), for the others: at the top dose activity change, negative = inhibition, actives largely listed as inhibitors | AID 540317 | P83916 | actives 0.56% (n = 390,000) | AlphaScreen HP1-beta / biotin-H3K9me3 peptide binding; note: nearly all actives have a fitted effect of over 70% in size
# Target sequence (P83916 whole entry, looked up): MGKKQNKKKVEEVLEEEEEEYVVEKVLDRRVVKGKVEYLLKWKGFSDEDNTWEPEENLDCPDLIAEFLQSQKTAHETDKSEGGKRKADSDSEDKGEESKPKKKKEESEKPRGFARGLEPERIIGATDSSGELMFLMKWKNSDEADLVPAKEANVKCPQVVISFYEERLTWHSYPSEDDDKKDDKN
#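 Compound inhibition of the preformed complex between 50 nM HP1-beta and 50 nM biotinylated H3K9me3 peptide was read by AlphaScreen. Buffer was PBS pH 7.4 with 0.01% Tween-20. Incubations ran 30 min at room temperature, with 10 ug/mL donor/acceptor beads.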
# ALOX12 inh: ALOX12 (human) lipoxygenase inhibition; P18054; Potency, µM (series often up to 108 µM), without a hit: at the highest dose activity change, negative = inhibition, actives largely listed as inhibitors; AID 1671190; actives 1.1% (n = 580,000); purified 12hLO, xylenol orange hydroperoxide absorbance; note: % is set by controls: 0 for no effect and ±100 for the full control effect
#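 Purified human 12hLO at 150 nM in 25 mM Hepes, 0.01% Triton X-100, pH 7.0, preincubated 15 min at room temperature with compound. Reaction started with 40 uM arachidonic acid, 30 min at room temperature. Hydroperoxide measured by Fe-xylenol orange, 573/405 nm absorbance ratio.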
# G9a inh: blocks human histone lysine methyltransferase G9a. Q96KQ7. G9a H3K9 monomethylation, AlphaScreen, 2 h. Potency, µM (series often up to 102 µM), for inactives: top-dose activity, negative = inhibition, usual class: inhibitors. actives 8.8% (n = 350,000); note: % is set by controls: 0 for no effect and ±100 for the full control effect; nearly all actives have a fitted effect of over 75% in size
# Target sequence (Q96KQ7 913-1193 limits assumed): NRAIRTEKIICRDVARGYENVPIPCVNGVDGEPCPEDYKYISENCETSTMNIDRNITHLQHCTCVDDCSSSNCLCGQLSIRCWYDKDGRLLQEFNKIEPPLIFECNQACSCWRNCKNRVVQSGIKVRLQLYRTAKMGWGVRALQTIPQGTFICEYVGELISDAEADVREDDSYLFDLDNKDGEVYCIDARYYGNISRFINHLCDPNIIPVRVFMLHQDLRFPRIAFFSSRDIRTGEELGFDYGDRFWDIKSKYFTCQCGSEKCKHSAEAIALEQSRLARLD
#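 Step 1: enzyme (final 20 nM) with compound, 15 min RT. Step 2: substrate peptide 500 nM and SAM 20 uM, 2 h RT. Step 3: anti-H3K9me1 antibody and AlphaScreen beads, 10 min, then plate read.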
# JMJD2A Tudor: blocks the human JMJD2A Tudor domain | O75164 | AlphaScreen JMJD2A-Tudor / H3K4me3 peptide binding | Potency, µM (highest dose often 114 µM), for the others: at the highest dose activity change, negative = inhibition, hits mostly inhibitors | actives 4.4% (n = 390,000); note: % is set by controls: 0 for no effect and ±100 for the full control effect; nearly all actives have a fitted effect of over 50% in size
# BAZ2B inh: blocks human BAZ2B | AID 504333 | Potency, µM (doses to about 114 µM), inactives show at the top dose activity change, negative = inhibition, actives largely listed as inhibitors | AlphaScreen BAZ2B-H3K14Ac peptide displacement | Q9UIF8 | actives 4.4% (n = 360,000); note: % is set by controls: 0 for no effect and ±100 for the full control effect; nearly all actives have a fitted effect of over 60% in size
#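 AlphaScreen displacement of biotin-H3(5-23)K14Ac peptide (50 nM final) from BAZ2B (50 nM final) in PBS pH 7.4, 0.01% Tween-20; complex preformed 30 min RT, then compounds (top 110 uM) 30 min RT, beads 20 min dark.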
# Sfp inh: blocks B. subtilis Sfp PPTase activity. Biochemical Sfp PPTase activity, qHTS. AID 1490. Q9F4F7. Potency, µM, for inactives: largest response in the series, negative = inhibition, hits mostly inhibitors. actives 3.5% (n = 310,000);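 note: the enzyme is Sfp with the accession as filed and its product quenches rhodamine fluorescence; 0% = enzyme reaction without inhibitor and -100% = no enzyme wells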
#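 Buffer: 50 mM Hepes-Na pH 7.6, 10 mM MgCl2, 0.01% Nonidet P-40, 0.01% BSA. Enzyme 15 nM, pre-exposed to compound 15 min; substrates then added and fluorescence change tracked over 30 min.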
# Active calls of the source: *; ? = inconclusive; nt = not tested or not shown; [ ] = another dose, or the depositor's remark. Shown are actives, neighbours in structure and some others; about 8.7% of the full set was active somewhere. Calls come from the whole dose curve; as a rule, active = well fitted curve in the direction sought with a large enough effect; inconclusive = small, poorly fitted or top-dose-only effect, or another doubt; inactive = no such curve, though single readings can be large; an effect the other way counts as inactive or inconclusive. Potency is the fitted concentration of half-maximal effect.
SMILES,HP1b chromo inh,ALOX12 inh,G9a inh,JMJD2A Tudor,BAZ2B inh,Sfp inh
Cc1onc(-c2cccc(Cl)c2Cl)c1C(=O)O/N=C(\N)c1ccc([N+](=O)[O-])o1,-10%,-14%,35µM*,?,?,-4%
O=C(Nc1cnc(N2CCN(c3ccccc3)CC2)c(C(=O)O)c1)c1cccs1,-9%,6%,?,79µM*,50µM*,nt
CC(C1CC1)N(C)Cc1nnc(-c2ccc(Br)o2)o1 (stereo unspecified),nt,80%,nt,nt,nt,nt
CN1CCCN(C(=O)c2ccc(F)cc2)c2ccccc21,nt,14%,nt,nt,nt,nt
CCc1cc(=O)oc2c(C)c(OCC(=O)NCc3cccnc3)ccc12,nt,-39%,nt,nt,nt,nt
CCOc1cc(/C=C(\C#N)C(=O)Nc2cccc(C(=O)O)c2)cc(Br)c1OC(=O)c1ccc(OC)cc1,?,45µM*,56µM*,56µM*,50µM*,79µM*
Cc1noc(C)c1CCNC(=O)CCc1ccc2c(c1)CN(S(C)(=O)=O)CCO2,nt,41%,nt,nt,nt,nt
Cc1ccc(/C=N/NC(=O)c2nnn(-c3nonc3N)c2CNc2ccccc2)cc1,-7%,-2%,-9%,22µM*,-32%,16%
COc1ccc2c(-c3ccc(OCCN4CCCCC4)cc3)c(-c3ccccc3OC)sc2c1,-34%,nt,nt,28µM*,nt,nt
C#CCOCCOCCOCCNc1nc(N2CCN(C(=O)Cn3cc(CCCCN)nn3)CC2)nc(N2CCN(C(=O)Cn3cc(CC(C)O)nn3)CC2)n1 (stereo unspecified),85%,?,50µM*,-11%,?,-9%
CC(=O)c1cnc(N(C)C)s1,76%,-1%,-12%[59 µM],12%,30%,-14%
Cn1c(=S)[nH]c2[nH]c(=O)cnc2c1=O,25%,-21%,?,89µM*,-10%,?
CCOC(=O)c1c(-c2ccco2)csc1N,?,-1%,18µM*,?,-13%,32µM*
O=C(COC(=O)c1cnccn1)c1ccc([N+](=O)[O-])cc1,5%,0%,25µM*,-15%,?,20µM*
O=C(NCc1cccc(C(F)(F)F)c1)c1ccc2c(c1)CCC2,nt,7%,nt,nt,nt,nt
Cc1nc(C)c(C(=O)N2CCC3(CC2)CCC(O)(CN(C)C)CC3)s1,nt,4%,nt,nt,nt,nt
CCOC(=O)CN1NC2(CCCC(C)C2)NC1=S (stereo unspecified),38%,-3%,10µM*,50µM*,-4%,25µM*
c1ccc(COc2ccccc2CNC23CC4CC(CC(C4)C2)C3)cc1,32%,-27%,38%[12.7 µM],-17%,0%,56µM*
CCN(CC(=O)NCc1ccc(F)cc1)C(=O)CN1CCN(c2ccc(OC)cc2)CC1,18µM*,-21%,7.9µM*,0.89µM*,18µM*,?
c1ccc(CSc2nc3ncncc3[nH]2)cc1,52%,-5%,-48%,-13%[11.4 µM],-4%,16%
NC1=CC(=O)CC1,nt,13%,nt,nt,nt,nt
CCOc1ccc(N(C(C)C(=O)NC2CCCCCC2)S(C)(=O)=O)cc1 (stereo unspecified),-3%,-15%,14µM*,-6%,-2%,-21%
CCC(C)NC(=O)c1cc(-c2cccnc2)nc2ccccc12 (stereo unspecified),nt,-23%,nt,nt,nt,nt
FC(F)(F)c1n[nH]c(=S)n1/N=C/c1ccco1,28%,-18%,3.5µM*,?,-8%,-25%
COC(=O)CNc1ccc2c(c1)OCO2,-21%,-22%,8.9µM*,?,-32%,-19%
SMILES,HP1b chromo inh,ALOX12 inh,G9a inh,JMJD2A Tudor,BAZ2B inh,Sfp inh
O=C(C1CC1)N1CCC2(CC1)CN(c1ccccc1)C2=O,nt,39%,nt,nt,nt,nt
S=C(Nc1ccc(Cl)cc1)c1nc2ccccc2[nH]1,?,18%,16%[59 µM],?,45µM*,21%
COC(=O)c1ccc2c(=O)n(Cc3ccc(C(=O)NCCCN4CCC(C)CC4)cc3)c(=S)[nH]c2c1,28%,?,35µM*,-23%,-25%,-7%
Nc1nc(SCc2noc(-c3ccccc3)n2)n[nH]1,nt,-1%,nt,nt,nt,nt
COc1ccc(Nc2c(-c3ccc(C)o3)nc3ccc(Cl)cn23)cc1,34%,9%,-12%[59 µM],-4%,-1%,nt
Cc1ccc(-c2csc(CCn3nc(C)c4c(C(F)(F)F)cc(=O)[nH]c43)n2)cc1,nt,10µM*,nt,nt,nt,nt
CCOC(=O)Cn1c(=O)c(-c2cc(Br)ccc2N)nc2ccccc21,54%,-4%,7%,-11%,-26%,13%
Nc1ccc2c(c1)COC2=O,18%,9%,-5%,-14%,-3%,29%
C/C(=N\Nc1ccc(Cl)cc1)c1ccccn1,-7%,?,3.5µM*,?,?,0%
Cc1ccc(OCC(=O)N2CCCC(CCC(=O)N(C)CCc3ccccn3)C2)cc1 (stereo unspecified),45%,-12%,1%[0.501 µM],-4%,6%,-4%
CC1CCN(S(=O)(=O)c2ccc(Cl)cc2)CC1,33%,-19%,13%[59 µM],-4%,48%,-4%
CCCCCOP(=O)(OCCCCC)C1(NS(=O)(=O)c2ccccc2)C=CC(=O)c2ccccc21 (stereo unspecified),?,?,8.9µM*,-29%,-2%,11%
COc1cccc(N2CC(C(=O)N3CCC(C(=O)NCCc4ccc(F)cc4)C3)NC2=O)c1 (stereo unspecified),nt,46%,nt,nt,nt,nt
O=c1[nH]c(=S)[nH]c2sccc12,?,8.9µM*,10µM*,3.5µM*,-29%,22µM*
NC(=O)COc1ccc(/C=C2\C(=O)ON=C2c2ccccc2)cc1,13%,7.1µM*,16%[12.7 µM],-2%,-18%,nt
COC(=O)/C(=C/c1cccc([N+](=O)[O-])c1)C(C)=O,nt,-1%,nt,nt,nt,nt
CCN(CC)Cc1cnc2c(C(=O)N(CC)CC)cnn2c1,nt,19%,nt,nt,nt,nt
CN1CCc2nc3sc(C(=O)C45CC6CC(CC(C6)C4)C5)c(N)c3cc2C1,-77%,?,2.2µM*,-26%,?,16%
CCn1c(C(c2ccccc2)c2ccccc2)n[nH]c1=S,-5%,?,7.9µM*,32µM*,-7%,2%
O=C(c1ccoc1)N1CCc2nn(Cc3ccccc3)c(=O)n2CC1,nt,17%,nt,nt,nt,nt
CCNC(=O)NC(=O)CN(C)Cc1ccc(C2CC2C)o1 (stereo unspecified),nt,2%,nt,nt,nt,nt
O=C(COC(=O)c1cn(-c2ccccc2)nc1-c1ccccc1)c1ccc([N+](=O)[O-])cc1,nt,nt,2.5µM*,nt,?,3%
O=C(Cn1cnc([N+](=O)[O-])n1)N/N=C/c1ccc(O)cc1O,34%,-16%,-30%,63µM*,28µM*,-13%
O=C(CN1CCN(CCN2C(=O)c3cccc4cccc(c34)C2=O)CC1)c1ccc(F)cc1,31%,-18%,1.6µM*,-26%,-6%,-13%
Cc1cccc(NC(=O)c2nc(S(C)(=O)=O)ncc2Cl)c1,36%,-13%,8.9µM*,-26%,-1%,nt
Cc1ccc2[nH]c(O)c(N=Nc3ccccc3C)c2c1,71µM*,?,8.9µM*,?,?,35µM*
CCOc1ccccc1C1NC(=O)c2ccccc2N1 (stereo unspecified),25%,64%,nt,-7%,nt,nt

# Screening results: PubChem BioAssay, National Center for Advancing Translational Sciences (NCATS)
